In PubChem BioAssay:
Results filed as inconclusive are left out. For part of these data: Entries with a potency or affinity are not part of this list. Active and inactive are the calls of the source. Unless noted, how the calls were made is not given here.

What was measured:
[1] = human hepatoma cell viability loss – ATP luminescence, cytotoxicity control for P. falciparum antimalarial project, primary screen (AID 2303;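 active means inhibition above 50%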;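 further: 0% = DMSO wells and 100% = digitonin-killed cells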); settings: HepG2 viability, 24-48 h, at 10 µM, hits give high values
[2] = biological target: L-lactate dehydrogenase (Plasmodium falciparum (isolate CDC / Honduras)) (UniProt Q27743); assay: PfLDH activity inhibition – cell lysate, 3D7 strain, counter-screen for P. falciparum growth inhibition project (AID 2304);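 further: 0% = vehicle and 100% = reference inhibitor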; settings: P. falciparum 3D7 crude extract, LDH APAD/NBT absorbance; at 2 µM; hits give high values
[3] = inhibition of 3D7 malaria parasite growth – strain 3D7 (AID 2306);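 further: 0% = DMSO wells and 100% = chloroquine plus artemisinin control wells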; settings: P. falciparum 3D7 erythrocytic growth, LDH absorbance, 72 h; at 2 µM; hits give high values
[4] = biological target: Calcium-dependent protein kinase 1 (Plasmodium falciparum (isolate 3D7)) (UniProt P62344); assay: PfCDPK1 kinase inhibitors, biochemical, TCAMS library (AID 1159585; cut-off not given, nearly all actives have IC50 up to about 0.98 µM;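 further: inhibitors leave more ATP so luminescence rises with inhibition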); settings: recombinant PfCDPK1, Kinase-Glo ATP depletion luminescence
[5] = biological target: Plasmodium falciparum protein kinase 6 (PK6, PF3D7_1337100) (UniProt Q8IDW1); assay: PfPK6 kinase inhibitors, biochemical, TCAMS library (AID 1159586); settings: recombinant PfPK6, Kinase-Glo ATP depletion luminescence
[6] = biological target: Protein kinase 7 (PK7), Plasmodium falciparum 3D7 (PF3D7_0213400) (UniProt Q7YTF7); assay: inhibition of Plasmodium PK7 catalytic activity – biochemical, TCAMS antimalarial set, Kinase-Glo luminescence (AID 1159587); settings: recombinant PfPK7, Kinase-Glo ATP depletion luminescence
[7] = biological target: Calcium-dependent protein kinase 4 (Plasmodium falciparum (isolate 3D7)) (UniProt Q8IBS5); assay: PfCDPK4 kinase inhibitors, biochemical, TCAMS library (AID 1159588; cut-off not given, nearly all actives have IC50 up to about 0.91 µM); settings: recombinant PfCDPK4, Kinase-Glo ATP depletion luminescence
[8] = antimalarial activity against Dd2 strain (AID 2302;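 active means growth inhibition above 50% at the single 2 µM test dose, taken to imply half-maximal potency below 2 µM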;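 further: 0% = DMSO untreated growth and 100% = chloroquine plus artemisinin killed control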); settings: P. falciparum Dd2 in RBCs, LDH growth readout, 72 h; at 2 µM; hits give high values
[9] = viability loss in pontine glioma line – cell-based, SU-DIPG-XIII, MIPE4.0, CellTiter-Glo, qHTS, dose response (AID 1347061; cut-off not given, nearly all actives have AC50 up to about 37 µM;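 further: cells exposed to compound for 48 hours before readout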); settings: CellTiter-Glo ATP luminescence
[10] = viability loss in pontine glioma line – cell-based, JHH-DIPG-1, MIPE4.0, CellTiter-Glo, qHTS, dose response (AID 1347062; cut-off not given, nearly all actives have AC50 up to about 27 µM;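 further: cells exposed to compound for two days before readout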); settings: JHH-DIPG-1 viability, CellTiter-Glo ATP luminescence
[11] = viability loss in pontine glioma line – cell-based, SU-DIPG-IV, MIPE4.0, CellTiter-Glo, qHTS, dose response (AID 1347063; cut-off not given, nearly all actives have AC50 up to about 30 µM;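 further: compound exposure lasted 48 hours before the viability readout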); settings: CellTiter-Glo ATP luminescence
[12] = viability loss in pontine glioma line – cell-based, SU-DIPG-XIII, MIPE5.0, CellTiter-Glo, qHTS, dose response (AID 1347064; cut-off not given, nearly all actives have AC50 up to about 23 µM;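 further: cells exposed to compound for 48 hours before the viability read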); settings: CellTiter-Glo ATP luminescence
[13] = growth inhibition of DIPG cells – cell-based, MIPE5.0 library, qHTS (AID 1347068; cut-off not given, nearly all actives have IC50 up to about 30 µM;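 further: cells exposed to compound for 48 hours before viability readout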); settings: SU-DIPG-XXV viability

Chain of Protein kinase 7 (PK7), Plasmodium falciparum 3D7 (PF3D7_0213400) (Q7YTF7 1-343): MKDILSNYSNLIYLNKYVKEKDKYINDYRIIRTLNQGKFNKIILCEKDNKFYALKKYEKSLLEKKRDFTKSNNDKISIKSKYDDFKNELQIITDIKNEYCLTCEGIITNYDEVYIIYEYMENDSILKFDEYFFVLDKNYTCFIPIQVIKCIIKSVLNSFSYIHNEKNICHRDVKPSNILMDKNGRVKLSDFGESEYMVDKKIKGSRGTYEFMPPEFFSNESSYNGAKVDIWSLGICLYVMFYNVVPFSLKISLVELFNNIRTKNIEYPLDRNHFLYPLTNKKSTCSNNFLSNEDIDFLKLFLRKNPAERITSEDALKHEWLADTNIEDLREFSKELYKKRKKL
Chain of L-lactate dehydrogenase (Plasmodium falciparum (isolate CDC / Honduras)) (Q27743 whole entry, looked up): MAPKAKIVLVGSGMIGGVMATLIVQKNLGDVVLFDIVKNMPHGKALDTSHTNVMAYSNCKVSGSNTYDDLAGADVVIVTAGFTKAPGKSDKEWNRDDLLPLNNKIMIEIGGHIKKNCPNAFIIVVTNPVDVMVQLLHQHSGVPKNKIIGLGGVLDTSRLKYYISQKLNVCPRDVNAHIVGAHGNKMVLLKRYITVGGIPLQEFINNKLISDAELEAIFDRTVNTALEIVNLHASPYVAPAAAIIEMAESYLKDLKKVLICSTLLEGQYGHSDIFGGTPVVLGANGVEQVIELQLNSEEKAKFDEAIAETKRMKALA
Chain of Calcium-dependent protein kinase 1 (Plasmodium falciparum (isolate 3D7)) (P62344 whole entry, looked up): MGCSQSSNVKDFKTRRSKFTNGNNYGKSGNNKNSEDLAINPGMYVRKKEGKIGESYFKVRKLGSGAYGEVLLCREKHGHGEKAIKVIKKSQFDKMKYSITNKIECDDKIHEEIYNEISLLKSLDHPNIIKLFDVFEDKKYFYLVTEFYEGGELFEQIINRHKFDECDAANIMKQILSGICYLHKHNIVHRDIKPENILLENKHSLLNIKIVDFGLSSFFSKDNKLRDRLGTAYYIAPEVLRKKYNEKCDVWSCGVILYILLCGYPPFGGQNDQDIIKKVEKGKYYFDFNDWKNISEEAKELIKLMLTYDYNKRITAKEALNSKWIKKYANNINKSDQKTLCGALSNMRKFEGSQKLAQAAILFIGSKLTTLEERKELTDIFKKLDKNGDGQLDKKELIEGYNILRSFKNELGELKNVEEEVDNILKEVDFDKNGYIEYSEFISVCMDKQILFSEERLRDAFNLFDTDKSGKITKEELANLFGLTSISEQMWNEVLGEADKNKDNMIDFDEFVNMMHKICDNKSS
Chain of Calcium-dependent protein kinase 4 (Plasmodium falciparum (isolate 3D7)) (Q8IBS5 whole entry, looked up): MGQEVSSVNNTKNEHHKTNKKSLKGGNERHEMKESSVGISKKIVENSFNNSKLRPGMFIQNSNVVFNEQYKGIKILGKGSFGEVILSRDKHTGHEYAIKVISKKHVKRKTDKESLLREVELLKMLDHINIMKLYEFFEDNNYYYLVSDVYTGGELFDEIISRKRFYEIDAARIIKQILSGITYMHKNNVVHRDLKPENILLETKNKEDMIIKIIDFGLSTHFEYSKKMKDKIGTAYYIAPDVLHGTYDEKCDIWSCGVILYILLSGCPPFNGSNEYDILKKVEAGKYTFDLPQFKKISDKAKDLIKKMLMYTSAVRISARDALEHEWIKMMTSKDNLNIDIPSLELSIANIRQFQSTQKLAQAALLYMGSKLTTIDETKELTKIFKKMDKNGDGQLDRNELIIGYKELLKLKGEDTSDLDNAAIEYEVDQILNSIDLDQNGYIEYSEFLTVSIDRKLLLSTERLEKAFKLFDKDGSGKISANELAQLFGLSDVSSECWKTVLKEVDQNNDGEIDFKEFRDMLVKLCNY
Chain of Plasmodium falciparum protein kinase 6 (PK6, PF3D7_1337100) (Q8IDW1 1-305): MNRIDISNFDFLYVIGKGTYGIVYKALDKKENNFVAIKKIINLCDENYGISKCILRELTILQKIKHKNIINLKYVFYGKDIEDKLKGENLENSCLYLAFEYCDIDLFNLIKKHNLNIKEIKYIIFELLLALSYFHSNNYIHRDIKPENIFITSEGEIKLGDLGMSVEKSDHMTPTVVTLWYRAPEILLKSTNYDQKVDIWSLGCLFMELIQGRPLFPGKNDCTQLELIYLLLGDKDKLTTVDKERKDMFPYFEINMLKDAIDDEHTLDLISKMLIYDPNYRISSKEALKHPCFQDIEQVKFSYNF

C[C@@H]1CN(c2ccc3[nH]cc(Sc4ccc(-c5cccs5)cc4)c3c2)C[C@H](C)N1
active: growth inhibition [3] 89%
inactive: inhibition [1] 29% | inhibition [2] -4% | outcome [4] | outcome [5] | outcome [6] | outcome [7]

O=C(NCCCCN1CCC(c2ccc3c(c2OCCOCCO)CCCC3)CC1)c1ccc(-c2ccc(C(F)(F)F)cc2)cc1
inactive: inhibition [1] 44% | inhibition [2] -5% | outcome [4] | outcome [5] | outcome [6] | outcome [7]
active: growth inhibition [3] 97%

COc1ccc2c(c1)C(C)(CCCN(C)C)C(=O)N2C (configuration not stated)
active: growth inhibition [3] 93%
inactive: inhibition [1] 8% | inhibition [2] -3% | outcome [4] | outcome [5] | outcome [6] | outcome [7]

COc1ccc(N=C(N)Nc2ccccc2)nc1Cc1ccccc1
active: growth inhibition [3] 81%
inactive: inhibition [1] 17% | inhibition [2] -6% | outcome [4] | outcome [5] | outcome [6] | outcome [7]

COc1cc2c(cc1C(F)(F)F)N(C(=O)Nc1ccc(Br)cn1)CC2
active: growth inhibition [3] 97%
inactive: inhibition [1] 16% | inhibition [2] -3% | outcome [4] | outcome [5] | outcome [6] | outcome [7]

COc1cc2ncnc(Nc3ccc(OC(F)(F)c4ccccc4)cc3)c2cc1OC
inactive: inhibition [1] 14% | inhibition [2] 2% | outcome [4] | outcome [5] | outcome [6] | outcome [7]
active: growth inhibition [3] 91%

CCN(CC)CCNC(=O)c1ccc(N=Cc2c(O)[nH]c3ccc(S(=O)(=O)Cc4c(Cl)cccc4Cl)cc23)cc1
active: growth inhibition [8] 56% | growth inhibition [3] 100%
inactive: inhibition [1] 25% | inhibition [2] 3% | outcome [4] | outcome [5] | outcome [6]

O=C(Nc1ccccc1)Nc1cccc(-c2nn3c(OCCN4CCCC4)cccc3c2-c2ccncc2)c1
inactive: inhibition [1] 30% | inhibition [2] 4% | outcome [4] | outcome [5] | outcome [6]
active: growth inhibition [8] 98% | growth inhibition [3] 102%

CNCC(C)(C)c1nc(-c2ccc(Cl)c(O)c2)c(-c2ccncc2)[nH]1
inactive: inhibition [1] 46% | inhibition [2] -2% | outcome [5] | outcome [6] | outcome [7]
active: growth inhibition [8] 96% | growth inhibition [3] 98%

CN(c1ccc2c(c1)nc(NCc1ccccc1)n2C)c1ccnc(Nc2ccc(CS(C)(=O)=O)cc2)n1
active: growth inhibition [8] 69% | inhibition [1] 61% | growth inhibition [3] 94%
inactive: inhibition [2] 4% | outcome [4] | outcome [6] | outcome [7]

Cc1cc(Nc2nc(Nc3cccc(Cl)c3)nc3ccccc23)n[nH]1
active: growth inhibition [8] 95% | growth inhibition [3] 103%
inactive: inhibition [1] 9% | inhibition [2] -2% | outcome [4] | outcome [6] | outcome [7]

CC(=O)Nc1nc(C)c(-c2csc(Nc3ccc(Cl)cc3)n2)s1
inactive: inhibition [1] 14% | inhibition [2] 0% | outcome [4] | outcome [6] | outcome [7]
active: growth inhibition [8] 93% | growth inhibition [3] 96%

NS(=O)(=O)c1cccc(Nc2nccc(-c3cnn4ncccc34)n2)c1
inactive: inhibition [1] 39% | inhibition [2] 0% | outcome [4] | outcome [6] | outcome [7]
active: growth inhibition [8] 89% | growth inhibition [3] 89%

CS(=O)(=O)CCNCc1cccc(-c2ccc3c(Nc4cc(O)c(Cl)cc4F)ccnc3c2)c1
inactive: inhibition [1] 9% | inhibition [2] -7% | outcome [5] | outcome [6] | outcome [7]
active: growth inhibition [8] 100% | growth inhibition [3] 101%

CN(c1ccc(NC(=O)Nc2cc(C(F)(F)F)ccc2F)cc1)c1ccnc(NCCN2CCOCC2)n1
inactive: inhibition [2] -2% | outcome [4] | outcome [6] | outcome [7]
active: growth inhibition [8] 73% | inhibition [1] 67% | growth inhibition [3] 97%

Oc1cc(-c2nc(-c3ccccc3)[nH]c2-c2ccncc2)ccc1Cl
active: growth inhibition [8] 91% | inhibition [1] 64% | growth inhibition [3] 96% | AC50 [9] 16.6 µM | AC50 [10] 13.2 µM | AC50 [11] 2.35 µM | AC50 [12] 9.34 µM | IC50 [13] 23.5 µM
inactive: inhibition [2] -6% | outcome [5] | outcome [6] | outcome [7]

O=C(Nc1cccc(-c2nn3ccccc3c2-c2ccnc(Nc3ccc(-c4ccn[nH]4)cc3)n2)c1)c1c(F)cccc1F
inactive: outcome [5] | outcome [6]

CS(=O)(=O)Cc1ccc(Nc2ncc(Cl)c(Nc3cccnc3C(N)=O)n2)cc1
inactive: inhibition [2] -4% | outcome [4] | outcome [6] | outcome [7]
active: growth inhibition [8] 97% | inhibition [1] 54% | growth inhibition [3] 97%

CCN(CC)CCNC(=O)c1ccc(Nc2ncc([N+](=O)[O-])c(Nc3ccccc3OC)n2)cc1
inactive: inhibition [2] -6% | outcome [4] | outcome [6] | outcome [7]
active: growth inhibition [8] 58% | inhibition [1] 59% | growth inhibition [3] 97%

Cn1cnc2c(Nc3ccncc3)nc(-c3ccc4c(c3)OCO4)nc21
inactive: growth inhibition [8] 2% | inhibition [1] 19% | inhibition [2] -1% | outcome [4] | outcome [6] | outcome [7]
active: growth inhibition [3] 96%

CC(=O)c1ccc(NC(=O)Nc2ccc(N(C)c3ccnc(Nc4cccc(CS(C)(=O)=O)c4)n3)cc2)cc1
active: growth inhibition [8] 98% | inhibition [1] 86% | growth inhibition [3] 100%
inactive: inhibition [2] -1% | outcome [4] | outcome [6] | outcome [7]
